According to PubChem BioAssay (NCATS):
Results filed as inconclusive are left out. A call without a number means that no potency is given here. The source made the active and inactive calls. Calls come from the whole dose curve; as a rule, active = well fitted curve in the direction sought with a large enough effect; inconclusive = small, poorly fitted or top-dose-only effect, or another doubt; inactive = no such curve, though single readings can be large; an effect the other way counts as inactive or inconclusive.

Legend:
MCC-13 = assay: qHTS assay to identify novel small-molecules to repurpose for Merkel cell carcinoma treatment (AID 1296009); settings: MCC and control cell lines, CellTiter-Glo viability, 72 h; series mostly up to 46 µM; note: nearly all actives have a fitted effect of over 60% in size
Outline: (§1)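 Cells were treated for 72 hr at 37 degree celsius with compounds in 8- or 11-point dose response. Viability was read by CellTiter-Glo luminescence, normalized to no-cell (cytotoxicity) and DMSO controls.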

MKL-1 = assay: as above; settings: MCC and control cell lines, CellTiter-Glo viability, 72 h; series mostly up to 46 µM
Outline: as §1

WaGa = assay: as above; settings: MCC and control cell lines, CellTiter-Glo viability, 72 h; series mostly up to 46 µM
Outline: as §1

CASKI = assay: Primary qHTS to identify gynecologic anti-cancer compounds using libraries of approved drugs and bioactive compounds (AID 1345084); settings: Gynecologic cancer cell panel viability, ATPlite luminescence, 48 h; series mostly up to 57.5 µM; note: nearly all actives have a fitted effect of over 55% in size
Outline: (§2)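 Cells, 1,000 per well, were allowed to settle for 16 h at 37 C before compound addition. Five concentrations were tested for 48 h, and viability was read by ATPlite luminescence after 15 min at room temperature.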

Es-2 = assay: as above; settings: Gynecologic cancer cell panel viability, ATPlite luminescence, 48 h; series mostly up to 57.5 µM
Outline: as §2

HeLa = assay: as above; settings: Gynecologic cancer cell panel viability, ATPlite luminescence, 48 h; series mostly up to 57.5 µM
Outline: as §2

JEG-3 = assay: as above; settings: Gynecologic cancer cell panel viability, ATPlite luminescence, 48 h; series mostly up to 57.5 µM
Outline: as §2

OV90 = assay: as above; settings: Gynecologic cancer cell panel viability, ATPlite luminescence, 48 h; series mostly up to 57.5 µM
Outline: as §2

PA-1 = assay: as above; settings: Gynecologic cancer cell panel viability, ATPlite luminescence, 48 h; series mostly up to 57.5 µM
Outline: as §2

SKOV3 = assay: as above; settings: Gynecologic cancer cell panel viability, ATPlite luminescence, 48 h; series mostly up to 57.5 µM
Outline: as §2

Tov-21-G = assay: as above; settings: Gynecologic cancer cell panel viability, ATPlite luminescence, 48 h; series mostly up to 57.5 µM
Outline: as §2

MKL-2 = assay: qHTS assay to identify novel small-molecules to repurpose for Merkel cell carcinoma treatment (AID 1296009); settings: MCC and control cell lines, CellTiter-Glo viability, 72 h; series mostly up to 46 µM; note: nearly all actives have a fitted effect of over 60% in size
Outline: as §1

UISO = assay: as above; settings: MCC and control cell lines, CellTiter-Glo viability, 72 h; series mostly up to 46 µM
Outline: as §1

C33A = assay: Primary qHTS to identify gynecologic anti-cancer compounds using libraries of approved drugs and bioactive compounds (AID 1345084); settings: Gynecologic cancer cell panel viability, ATPlite luminescence, 48 h; series mostly up to 57.5 µM; note: nearly all actives have a fitted effect of over 55% in size
Outline: as §2

Hek293T = assay: as above; settings: Gynecologic cancer cell panel viability, ATPlite luminescence, 48 h, control line for the selectivity index; series mostly up to 57.5 µM
Outline: as §2

Tov112D = assay: as above; settings: Gynecologic cancer cell panel viability, ATPlite luminescence, 48 h; series mostly up to 57.5 µM
Outline: as §2

MCC-26 = assay: qHTS assay to identify novel small-molecules to repurpose for Merkel cell carcinoma treatment (AID 1296009); settings: MCC and control cell lines, CellTiter-Glo viability, 72 h; series mostly up to 46 µM; note: nearly all actives have a fitted effect of over 60% in size
Outline: as §1

NIH3T3 = assay: as above; settings: MCC and control cell lines, CellTiter-Glo viability, 72 h; at 44.8 µM (top of the series) unless noted
Outline: as §1
Potency is the fitted concentration of half-maximal effect.

C=CC(=O)Nc1ccc2ncnc(Nc3ccc(OCc4cccc(F)c4)c(Cl)c3)c2c1
Potency (MCC-13): 3720 nM (active) | Potency (MKL-1): 118 nM (active) | Potency (WaGa): 33.2 nM (active) | Potency (CASKI): 14100 nM (active) | Potency (Es-2): inactive | Potency (HeLa): inactive | Potency (JEG-3): inactive | Potency (OV90): inactive | Potency (PA-1): inactive | Potency (SKOV3): inactive | Potency (Tov-21-G): 10000 nM (active)

CC(=O)[C@]1(O)Cc2c(O)c3c(c(O)c2[C@@H](O[C@H]2C[C@H](N)[C@@H](O)[C@H](C)O2)C1)C(=O)c1ccccc1C3=O
Potency (MCC-13): 662 nM (active) | Potency (MKL-1): 148 nM (active) | Potency (MKL-2): 105 nM (active) | Potency (UISO): 590 nM (active) | Potency (WaGa): 83.3 nM (active)

Cc1ccccc1C(=O)Nc1ccc(C(=O)N2CCCC(O)c3cc(Cl)ccc32)c(C)c1 (configuration not stated)
Potency (MCC-13): inactive | Potency (MKL-1): inactive | Potency (MKL-2): inactive | Potency (UISO): inactive | Potency (WaGa): inactive | Potency (C33A): inactive | Potency (CASKI): inactive | Potency (Es-2): inactive | Potency (HeLa): inactive | Potency (Hek293T): inactive | Potency (JEG-3): inactive | Potency (PA-1): inactive | Potency (SKOV3): inactive | Potency (Tov-21-G): inactive | Potency (Tov112D): inactive

CC(=O)ON=C1C(c2c(O)[nH]c3cc(Br)ccc23)=Nc2ccccc21
Potency (MCC-13): inactive | Potency (MKL-2): inactive

CC(C)(N)c1ccc(-c2nc3ccccc3nc2-c2ccccc2)cc1
Potency (MCC-13): inactive | Potency (MCC-26): inactive | Potency (WaGa): 18700 nM (active) | Potency (C33A): inactive | Potency (HeLa): inactive | Potency (Hek293T): inactive | Potency (JEG-3): inactive | Potency (Tov-21-G): inactive | Potency (Tov112D): inactive

CCc1nc(-c2cccc(C)c2)c(-c2ccnc(NC(=O)c3ccccc3)c2)s1
Potency (MCC-13): inactive | Potency (MCC-26): inactive | Potency (C33A): inactive | Potency (CASKI): inactive | Potency (Es-2): inactive | Potency (HeLa): inactive | Potency (Hek293T): inactive | Potency (JEG-3): inactive | Potency (PA-1): inactive | Potency (Tov-21-G): inactive | Potency (Tov112D): inactive

Cc1ccc(-n2[nH]c(C)c(N=Nc3cccc(-c4cccc(C(=O)O)c4)c3O)c2=O)cc1C
Potency (MCC-13): inactive | Potency (MCC-26): inactive | Potency (C33A): inactive | Potency (CASKI): inactive | Potency (HeLa): inactive | Potency (JEG-3): inactive | Potency (OV90): inactive | Potency (PA-1): 1580 nM (active) | Potency (SKOV3): inactive

CC(C=CC(=O)NO)=C[C@@H](C)C(=O)c1ccc(N(C)C)cc1
Potency (MCC-13): 8330 nM (active) | Potency (MKL-1): 1660 nM (active) | Potency (MKL-2): 166 nM (active) | Potency (UISO): 3320 nM (active) | Potency (WaGa): 743 nM (active)

CCC(C=C[C@@H]1OC(=O)C=C[C@H]1C)=C[C@H](C)CC=CC(C)=C[C@@H](C)C(=O)[C@@H](C)[C@H](O)[C@@H](C)CC(C)=CC(=O)O
Potency (MCC-13): 98.4 nM (active) | Potency (MKL-2): 4.9 nM (active) | Potency (UISO): 22 nM (active)

COC[C@H](NC(=O)c1cnc(C)s1)C(=O)N[C@@H](COC)C(=O)N[C@@H](Cc1ccccc1)C(=O)[C@@]1(C)CO1
Potency (MCC-13): 526 nM (active) | Potency (MKL-1): 418 nM (active) | Potency (UISO): 235 nM (active) | Potency (WaGa): 118 nM (active)

C=CC1=C(C(=O)O)N2C(=O)[C@@H](NC(=O)C(=NO)c3csc(N)n3)[C@H]2SC1
Potency (MCC-13): inactive | Potency (MKL-1): inactive | Potency (MKL-2): inactive | outcome (NIH3T3): inactive | Potency (UISO): inactive | Potency (WaGa): inactive

CCCCC(=O)O[C@]1(C(=O)CO)[C@@H](C)C[C@H]2[C@@H]3CCC4=CC(=O)C=C[C@]4(C)[C@@]3(F)[C@@H](O)C[C@@]21C
Potency (MCC-13): inactive | Potency (MKL-1): inactive | Potency (MKL-2): inactive | Potency (UISO): inactive | Potency (WaGa): inactive | Potency (C33A): inactive | Potency (CASKI): inactive | Potency (Es-2): inactive | Potency (HeLa): inactive | Potency (Hek293T): inactive | Potency (JEG-3): inactive | Potency (OV90): inactive | Potency (PA-1): inactive | Potency (Tov-21-G): inactive | Potency (Tov112D): inactive

COc1cc(C)c(Sc2cnc(NC(=O)c3ccc(CNC(C)C(C)(C)C)cc3)s2)cc1C(=O)N1CCN(C(C)=O)CC1 (configuration not stated)
Potency (MCC-13): inactive | Potency (MKL-1): 20900 nM (active) | Potency (UISO): 18700 nM (active) | Potency (WaGa): 16600 nM (active)

CCOc1cc2c(c(F)c1OCC)C(=N)N(CC(=O)c1cc(N3CCOCC3)c(OC)c(C(C)(C)C)c1)C2
Potency (MCC-13): inactive | Potency (MCC-26): inactive | Potency (WaGa): inactive | Potency (CASKI): inactive | Potency (Es-2): inactive | Potency (HeLa): inactive | Potency (Hek293T): inactive | Potency (JEG-3): inactive | Potency (Tov-21-G): inactive | Potency (Tov112D): inactive

COc1ccc2c(c1OC)C(=O)OC2[C@H]1c2c(cc3c(c2OC)OCO3)CCN1C (some centres not stated)
Potency (MCC-13): 2960 nM (active) | Potency (MKL-2): inactive | Potency (UISO): 469 nM (active)
